# Test results: PubChem BioAssay (NCATS)
# “And” between values parts separate entries of the source, which are not always exact repeats. Equal values may be shown once. The source made the active and inactive calls. The call rests on the fitted dose curve.
# Test: qHTS drug screen for cell cycle checkpoint inhibitors in PARPi-resistant BRCA-mutant ovarian cancer cell lines. (AID 1963452)
# Conditions: PEO1/OlaR viability, CellTiter-Glo luminescence, 96 h; for Z-AUC: stronger effect = lower value
# In short: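 PEO1, PEO4 and PEO1/OlaR ovarian cancer cells, 600 per well, exposed 96 h at 37C to a dilution series. Viability read by CellTiter-Glo luminescence, normalized to DMSO and empty wells; activity summarized as Z-AUC.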
# [1] = measured here: PEO1 parental Z-AUC
# Potency means the concentration at half of the fitted maximal effect.
Structure (SMILES),Z-AUC,Z-AUC [1],Z-AUC (measured here: PEO4 Z-AUC),Potency
NC(=O)[C@H]1CCS[C@@H]2C[C@]3(CCCN3C(=O)Cc3ccc(NC(=O)COc4ccc(Cl)cc4Cl)cc3)C(=O)N12,-0.482 (inactive),0.014,0.0247,
NC[C@@](O)(c1ccc(Cl)cc1)c1ccc(-c2cn[nH]c2)cc1,,-1.09,-1.28,13800 nM (active)
CCNCc1nc2c(N)nc3ccccc3c2n1CC(C)(C)O,-0.12 (inactive),0.65,0.404,
Cc1c(C(=O)N2CCOc3ccc(-c4ccc(N)nc4)cc3C2)ccc(S(C)(=O)=O)c1F,0.331 (inactive),0.561,0.378,
COCCOc1ccc(N2CCN(CCn3ncc4c3nc(N)n3nc(-c5ccco5)nc43)CC2)cc1,-0.648 (inactive),-0.346,-0.723,
CO[C@@H](C)Cn1c(=O)n(C)c2cnc3ccc(-c4cncc(C(C)(C)O)c4)cc3c21,,-2.24,-2.14,2190 nM (active)
COCCN1CCN(Cc2ccc(-c3n[nH]c4c3C(=O)c3c(NC(=O)NN5CCOCC5)cccc3-4)cc2)CC1,0.43 (inactive),0.701,0.00286,
CCN1CCN(Cc2ccc(NC(=O)c3ccc(C)c(NC(=O)c4cncc(-c5cccs5)c4)c3)cc2C(F)(F)F)CC1,-1.84 (inactive),-1.46,-0.887,
COc1ccc(N(C)c2nc(C)nc3ccccc23)cc1,,-2.78,-2.81,3.9 nM (active)
CCN1CCN(Cc2ccc(NC(=O)c3ccc(C)c(/C=C/c4cnc5[nH]ccc5c4OC)c3)cc2C(F)(F)F)CC1,-1.16 (inactive),-1.48,-1.42,
CCCN1CCN(c2ccc(C(=O)NC3(C(=O)NCC#N)CCCCC3)cc2)CC1,0.959 (inactive),0.728,0.558,
COc1cc2ncnc(Nc3cccc(Cl)c3F)c2cc1OC(=O)N1CCN(C)C[C@H]1C,-0.739 (inactive),-1.08,-1.14,
COc1c(Nc2ncc(Cl)c(N[C@H]3[C@@H](C(N)=O)[C@@H]4C=C[C@H]3C4)n2)ccc2c1CC[C@@H](N1CCOCC1)CC2,0.583 (inactive),0.18,0.103,
Cc1ccc(-c2ccc3ncc4c(c3n2)n(C2CCN(C(=O)[C@H](C)O)CC2)c(=O)n4C)cn1,-1.81 (inactive),-2.34,-2.23,
Nc1nccn2c(C3CCC(C(=O)O)CC3)nc(-c3cc4cccc(Cl)c4[nH]3)c12 (stereo not given),-0.361 (inactive),-0.773,-1.14,
CC1=C(CO)C(=O)O[C@@H]([C@@H](C)[C@H]2CC[C@H]3[C@@H]4C[C@H]5O[C@]56[C@@H](O)C=CC(=O)[C@]6(C)[C@H]4CC[C@]23C)C1,-1.4 (inactive),-1.83,-1.49,
C=C1C(=O)O[C@H]2[C@H]1CC/C(C)=C/CC[C@@]1(C)O[C@@H]21,1.08 (inactive),0.881,0.819,
COc1cc(C(=O)NC2CCN(C)CC2)c(F)cc1Nc1ncc2c(n1)N(C1CCCC1)CC(F)(F)C(=O)N2C,,-2.61,-2.16,245 nM (active)
CCCCNc1ncc2c(-c3ccc(CN4CCN(C)CC4)cc3)cn(C3CCC(O)CC3)c2n1 (stereo not given),-1.53 (inactive) and -0.825 (inactive),-1.06 and -0.682,-1.13 and -0.785,
CCOc1cc(C(=O)N2CCC(N3CCN(C)CC3)CC2)ccc1Nc1ncc2c(n1)N(C1CCCC1)c1ccccc1C(=O)N2C,-1.32 (inactive),0.31,-0.487,
C[C@H](Nc1ncnc2nc[nH]c12)c1cc2ccc(F)cc2nc1-c1ccccn1,-0.541 (inactive),-0.257,0.432,
COc1cc2ncnc(Nc3ccc(F)c(Cl)c3)c2cc1NC(=O)/C=C/CN1CCCCC1,,-1.17,-1.24,6920 nM (active)
O=C(NCc1cccc(O)c1)Nc1nc(-c2ccncc2)cs1,-0.136 (inactive),0.195,-0.295,
Cc1cc(OCc2nnc(SC3CCCC3)n2-c2cccnc2)ccc1-c1ccc(S(C)(=O)=O)cc1,-1.33 (inactive),-3,-2.2,
CN[C@@H]1[C@H](O[C@H]2[C@H](O[C@@H]3[C@@H](O)[C@H](O)[C@@H](N=C(N)N)[C@H](O)[C@H]3N=C(N)N)O[C@@H](C)[C@]2(O)C=O)O[C@@H](CO)[C@H](O)[C@H]1O,1.52 (inactive),0.947,1.26,
CCOCc1nc2c(N)nc3ccccc3c2n1CC(C)(C)O,-0.746 (inactive),-0.509,-0.947,
CN1CCN(c2ccc(C(=O)Nc3n[nH]c4ccc(Cc5cc(F)cc(F)c5)cc34)c(NC3CCOCC3)c2)CC1,-0.903 (inactive),-1.2,-1.38,
CC(C)c1c2cc(-c3ccnc(NC4CCC(NC5CCOCC5)CC4)n3)ccc2nn1C (stereo not given),-1.95 (inactive),-2.05,-1.88,
CCCCNc1ncc2c(-c3ccc(F)cc3)nn(CC3CCC(N)CC3)c2n1 (stereo not given),-1.02 (inactive),-0.901,-1.35,
CS(=O)(=O)c1ccc(-c2nnc(/C=C/c3nnc(-c4ccc(C#N)cc4)o3)n2-c2ccccc2Cl)nc1,-0.316 (inactive),0.177,-0.0878,
